# Source: PubChem BioAssay (NCATS)
# Results filed as inconclusive are left out. A call without a number means that no potency is given here. Active and inactive are the calls of the source. The call rests on the fitted dose curve; in most records, active means well fitted curve in the direction sought with a large enough effect; inconclusive means small, poorly fitted or top-dose-only effect, or another doubt; inactive means no such curve, though single readings can be large; an effect the other way counts as inactive or inconclusive.
# Experiments:
# [1] = qHTS to identify inhibitors of the type 1 interferon - major histocompatibility complex class I in skeletal muscle: primary screen against the NCATS LOPAC collection (AID 1347405);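 further: lytic HiBiT luminescence reporting HLA-B protein level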
# In short: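 After 24 h at 37 C with compounds (7-point, 1:4.3 dilutions, 46 uM top final) plus 4 ng/ml IFN-beta, luminescence from lytic HiBiT detection was measured. HLA-B*08:01 in C25cl48 myoblasts carried an endogenous C-terminal HiBiT tag; medium lacked dexamethasone.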
# [2] = qHTS to identify inhibitors of the type 1 interferon - major histocompatibility complex class I in skeletal muscle: primary screen against the NCATS Pharmaceutical Collection (AID 1347407);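 further: luminescence of HiBiT knocked into endogenous HLA-B as interferon-induced MHC class I level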
# In short: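 Compounds […] were added to CRISPR-engineered HLA-B-HiBiT C25cl48 human myoblasts with 4.0 ng/ml IFN-beta. After 24 hrs at 37 C, cells were lysed and HiBiT luminescence measured.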
# [3] = qHTS to identify inhibitors of the type 1 interferon - major histocompatibility complex class I in skeletal muscle: primary screen against the NCATS Mechanism Interrogation Plate v5.0 (MIPE) Libary (AID 1347411); further: nearly all actives have a fitted effect of over 65% in size
# In short: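 Luminescence from CRISPR HiBit-tagged endogenous HLA-B in human myoblasts reported MHC class I level after 24 h of IFN-beta (4 ng/ml) plus compound. Compounds ran as 11-point 1:3 series, top 46 uM final.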
# [4] = target: Protein phosphatase 1D (Homo sapiens) (UniProt O15297); assay: RapidFire Mass Spectrometry qHTS Assay for Modulators of WT P53-Induced Phosphatase 1 (WIP1) (AID 1347424); further: potency means the concentration at half of the fitted maximal effect
# Chain of Protein phosphatase 1D (Homo sapiens) (O15297 whole entry, looked up): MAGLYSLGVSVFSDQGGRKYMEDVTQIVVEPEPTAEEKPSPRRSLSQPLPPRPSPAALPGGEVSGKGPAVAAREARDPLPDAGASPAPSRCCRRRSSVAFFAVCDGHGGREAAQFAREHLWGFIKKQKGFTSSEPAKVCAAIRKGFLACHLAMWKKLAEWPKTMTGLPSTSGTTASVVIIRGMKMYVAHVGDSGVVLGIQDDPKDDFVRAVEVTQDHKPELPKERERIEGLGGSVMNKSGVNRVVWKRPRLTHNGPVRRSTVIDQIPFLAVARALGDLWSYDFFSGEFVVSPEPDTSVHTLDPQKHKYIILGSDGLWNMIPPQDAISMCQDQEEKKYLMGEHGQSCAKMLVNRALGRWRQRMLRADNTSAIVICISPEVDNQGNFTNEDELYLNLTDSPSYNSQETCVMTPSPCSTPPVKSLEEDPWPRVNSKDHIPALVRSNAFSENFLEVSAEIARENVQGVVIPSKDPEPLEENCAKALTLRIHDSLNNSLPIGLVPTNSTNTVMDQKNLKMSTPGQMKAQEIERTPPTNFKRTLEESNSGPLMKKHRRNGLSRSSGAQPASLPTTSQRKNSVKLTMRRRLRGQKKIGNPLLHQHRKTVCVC
# In short: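 RapidFire MS readout of dephosphorylated VEPPL-S-QETFS product, with 1 uM isotope-labelled peptide standard. Reaction: 10 nM WIP1, 2 uM phosphopeptide substrate, 5 min, room temperature, after 1 h compound preincubation; stopped with 0.5% formic acid.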
# [5] = target: Protein phosphatase 1D (Homo sapiens) (UniProt O15297); assay: Rhodamine-PBP qHTS Assay for Modulators of WT P53-Induced Phosphatase 1 (WIP1) (AID 1347425)
# In short: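 5 nM WIP1 + 10 uM Rh-PBP, 50 mM Tris pH 7.5, 30 mM MgCl2, 1 mM TCEP, 0.1 mM EGTA, BSA; cpds pinned, 1 hr RT; + 10 uM phosphopeptide; fluorescence 1-min reads x 11 min; delta = f1 - f0.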
# [6] = Validation qHTS assay for inhibitors of Activation Induced Cytidine Deaminase (AID): UDG Counterscreen signal (AID 1347427)
# In short: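 Fluorescence at 560 nm excitation, 665 nm emission reports UDG signal after 250 mM NaOH (2x) addition and 30 min. Enzymes (AID 1 uM, UDG 2 U/mL, at 4/3x) preincubated 10 min with compound, then 4 h with 4x 250 nM DJC20/DJC23 substrate at room temperature.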
# [7] = qHTS for inhibitors of adenylyl cyclases using a fission yeast platform: a pilot screen against the NCATS LOPAC library (AID 1347410)
# In short: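 GFP from fbp1-GFP reporter, read by Acumen laser cytometry, indicates AC inhibition in fission yeast expressing AC9, GNAS and PDE4D2. Cells grown 18 h in the dark at 30C with compounds, final up to 57 uM.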
# [8] = qHTS for inhibitors of Wild type Zika virus screened against the NCATS CANVASS Library (AID 1347396);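 further: ATP luminescence of surviving cells so rescue from viral cell killing; series mostly up to about 46 µM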
# In short: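 Protection against wild-type Zika cytopathic effect is measured in African green monkey Vero 766 cells exposed to an 11-point compound series. Surviving cells are quantified by CellTiter Glo luminescence after 72 h.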
# [9] = Viability qHTS for inhibitors of the SERCaMP assay screened against the NCATS CANVASS Library (AID 1347400); further: series mostly up to about 92 µM; nearly all actives have a fitted effect of over 70% in size
# In short: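 CellTiter-Glo luminescence measured cytotoxicity after 48 h at 37C of compound treatment (11-point series). Cells were SH-SY5Y-GLuc SERCaMP MJH297 derivatives, seeded at 1000 per well 4 h beforehand.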
# [10] = Redox Reaction Profiling qHTS: Assay Interference Panel against the NCATS CANVASS Library (AID 1347401)
# In short: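 Fluorescence read-out (525 nm excitation, 598 nm emission) at time zero and after 15 min in the dark tracked resorufin formation. Mix: 5 uM resazurin, 200 uM DTT, HEPES pH 7.3 buffer with NaCl.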
SMILES,Potency [1],Potency [2],Potency [3],Potency [4],outcome [5],Potency [6],outcome [7],outcome [8],outcome [9],outcome [10]
CN1CCC(=C2c3ccccc3CC(=O)c3sccc32)CC1,inactive,inactive,inactive,inactive,inactive,inactive,–,–,–,–
CN(C)CCCN1c2ccccc2CCc2ccc(Cl)cc21,inactive,inactive,inactive,inactive,inactive,inactive,inactive,–,–,–
NC(=O)OCC(COC(N)=O)c1ccccc1,inactive,inactive,inactive,inactive,inactive,inactive,inactive,–,–,–
NC(CO)C(=O)NNCc1ccc(O)c(O)c1O (stereo unspecified),inactive,inactive,inactive,inactive,inactive,inactive,inactive,–,–,–
NC(=O)NO,inactive,inactive,inactive,inactive,inactive,inactive,inactive,–,–,–
CC[N+](CC)(CC)CCOc1cccc(OCC[N+](CC)(CC)CC)c1OCC[N+](CC)(CC)CC,inactive,inactive,inactive,inactive,inactive,inactive,–,–,–,–
COc1cc2nc(N3CCN(C(=O)C4COc5ccccc5O4)CC3)nc(N)c2cc1OC (stereo unspecified),inactive,–,–,inactive,inactive,inactive,–,–,–,–
CN(C)c1nc(N(C)C)nc(N(C)C)n1,inactive,inactive,inactive,inactive,inactive,inactive,–,–,–,–
Cc1ccc(C(=O)Nc2ccc(S(=O)(=O)O)c3cc(S(=O)(=O)O)cc(S(=O)(=O)O)c23)cc1NC(=O)c1cccc(NC(=O)Nc2cccc(C(=O)Nc3cc(C(=O)Nc4ccc(S(=O)(=O)O)c5cc(S(=O)(=O)O)cc(S(=O)(=O)O)c45)ccc3C)c2)c1,inactive,inactive,inactive,3.98 µM (active),–,inactive,–,–,–,–
CC(C)NCC(O)COc1ccc(CCOCC2CC2)cc1 (stereo unspecified),inactive,inactive,inactive,inactive,inactive,inactive,inactive,–,–,–
CNCCCC12CCC(c3ccccc31)c1ccccc12,inactive,inactive,inactive,inactive,inactive,inactive,inactive,–,–,–
CC(C)(C)C(=O)Oc1ccc(S(=O)(=O)Nc2ccccc2C(=O)NCC(=O)O)cc1,inactive,inactive,inactive,inactive,inactive,–,–,–,–,–
CC1COc2c(N3CCN(C)CC3)c(F)cc3c(=O)c(C(=O)O)cn1c23 (stereo unspecified),–,inactive,inactive,inactive,inactive,–,inactive,–,–,–
NCCc1cnc[nH]1,inactive,inactive,inactive,inactive,inactive,inactive,–,–,–,–
CCOC(=O)Nc1ccc(NCc2ccc(F)cc2)nc1N,inactive,inactive,inactive,inactive,–,–,–,–,–,–
Cc1ccc(-c2cc(C(F)(F)F)nn2-c2ccc(S(N)(=O)=O)cc2)cc1,inactive,inactive,–,–,–,–,–,–,–,–
O=c1[nH]cc(F)c(=O)[nH]1,inactive,inactive,inactive,inactive,inactive,inactive,–,–,–,–
COc1cc2nc(N(C)CCCNC(=O)C3CCCO3)nc(N)c2cc1OC (stereo unspecified),inactive,inactive,–,inactive,inactive,inactive,inactive,–,–,–
CCN1CCCC1CNC(=O)c1cc(S(=O)(=O)CC)c(N)cc1OC (stereo unspecified),inactive,inactive,inactive,inactive,inactive,inactive,inactive,–,–,–
CC(=O)OCC(CCn1cnc2cnc(N)nc21)COC(C)=O,inactive,–,inactive,inactive,inactive,–,–,–,–,–
CCC1(C)CC(=O)NC1=O (stereo unspecified),inactive,inactive,inactive,inactive,inactive,inactive,inactive,–,–,–
Cn1ccc2cc3c(cc21)CCN3C(=O)Nc1cccnc1,inactive,inactive,inactive,inactive,inactive,inactive,inactive,–,–,–
CN1CCC(=C2c3ccccc3C=Cc3ccccc32)CC1,inactive,inactive,inactive,inactive,inactive,inactive,inactive,–,–,–
Cn1cnc2c1c(=O)[nH]c(=O)n2C,inactive,inactive,inactive,inactive,inactive,inactive,–,–,–,–
OCCN(CCO)c1nc(N2CCCCC2)c2nc(N(CCO)CCO)nc(N3CCCCC3)c2n1,inactive,inactive,inactive,inactive,inactive,–,–,–,–,–
NC12CC3CC(CC(C3)C1)C2,inactive,inactive,inactive,inactive,inactive,inactive,inactive,–,–,–
O=C(c1ccc(F)cc1)C1CCN(CCn2c(=O)[nH]c3ccccc3c2=O)CC1,inactive,inactive,–,inactive,inactive,inactive,–,–,–,–
COc1ccc2[nH]cc(CCNC(C)=O)c2c1,inactive,inactive,inactive,inactive,inactive,inactive,inactive,inactive,inactive,inactive
NCCCCCC(=O)O,inactive,inactive,inactive,inactive,inactive,inactive,–,–,–,–
CCCNCC(O)COc1ccccc1C(=O)CCc1ccccc1 (stereo unspecified),inactive,inactive,inactive,inactive,inactive,inactive,inactive,–,–,–
